Measured values reported in the supplement of paper PMC12350171.
Counter-ions that a name gives are not always drawn. Values without a mark were called inactive.

Columns and labels:
Conditions in all cases: 20 µM
[1] = test system: Salmonella enterica typhimurium; assay: growth AUC normalised to DMSO control (fraction of control); higher = less growth inhibition, active = hit call of the paper
In short: (§1)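 After two anaerobic passages, pathogens were added at a starting OD578 of 0.01 to pre-reduced mGAM plates holding compound at 20 μM with 1% DMSO; hemin and NAD were supplemented for Haemophilus parainfluenzae. Sealed with breathable membranes, plates were read at OD578 hourly for 24 h, in three biological replicates. The trapezoidal rule, applied up to the exponential-to-stationary transition, gave the growth-curve AUC, which was normalised to DMSO controls on the same plate.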

Shigella flexneri = assay: as above
In short: as §1

Vibrio cholerae = assay: as above
In short: as §1

[2] = test system: Yersinia pseudotuberculosis; assay: as above
In short: as §1

P. vulgatus RND KO = assay: growth AUC normalised to DMSO control (median) (fraction of control); higher = less growth inhibition, active = hit call of the paper
In short: (§2)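 For normalised area under the curve, growth curves were truncated at entry into stationary phase, integrated by the trapezoidal rule and divided against vehicle wells on the same plate. The curves came from strains passaged twice overnight without oxygen and then grown in mGAM in 96-well plates at a starting OD578 of 0.01. Each well held an approved-drug library compound at 20 μM with 1% DMSO, and OD578 was read hourly for 24 h in an anaerobic incubator. Values are medians of three biological replicates.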

P. vulgatus WT = assay: as above
In short: as §2

[3] = test system: S. enterica typhimurium WT; assay: as above
In short: as §2

[4] = test system: S. enterica typhimurium tolC KO; assay: as above
In short: as §2
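Throughout, for growth AUC normalised to DMSO control (median): active when median AUC fell below 0.1.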

Nc1ccc(S(=O)(=O)NC(=O)c2ccccc2)cc1 [Sulfabenzamide]
growth AUC normalised to DMSO control [1]: 1.02 | growth AUC normalised to DMSO control (Shigella flexneri): 1.03 | growth AUC normalised to DMSO control (Vibrio cholerae): 1.06 | growth AUC normalised to DMSO control [2]: 1.04 | growth AUC normalised to DMSO control (P. vulgatus RND KO): 1.05 | growth AUC normalised to DMSO control (P. vulgatus WT): 1.1 | growth AUC normalised to DMSO control [3]: 1 | growth AUC normalised to DMSO control [4]: 1.01

O=C1NCCN1c1ncc([N+](=O)[O-])s1 [Niridazole]
growth AUC normalised to DMSO control [1]: 0.0187 (active) | growth AUC normalised to DMSO control (Shigella flexneri): 0.204 (active) | growth AUC normalised to DMSO control (Vibrio cholerae): 0.036 (active) | growth AUC normalised to DMSO control [2]: 0.93 | growth AUC normalised to DMSO control (P. vulgatus RND KO): 0.00953 (active) | growth AUC normalised to DMSO control (P. vulgatus WT): 0.00802 (active) | growth AUC normalised to DMSO control [3]: 0.0321 (active) | growth AUC normalised to DMSO control [4]: 0.0104 (active)

CC(=O)N[C@@H](CC(C)C)C(=O)O [N-Acetyl-L-leucine]
growth AUC normalised to DMSO control [1]: 1.04 | growth AUC normalised to DMSO control (Shigella flexneri): 1.01 | growth AUC normalised to DMSO control (Vibrio cholerae): 1.03 | growth AUC normalised to DMSO control [2]: 1 | growth AUC normalised to DMSO control (P. vulgatus RND KO): 0.99 | growth AUC normalised to DMSO control (P. vulgatus WT): 0.997 | growth AUC normalised to DMSO control [3]: 0.999 | growth AUC normalised to DMSO control [4]: 0.996

N[C@@H]1CONC1=O [D-cycloserine]
growth AUC normalised to DMSO control [1]: 1.03 | growth AUC normalised to DMSO control (Shigella flexneri): 1.01 | growth AUC normalised to DMSO control (Vibrio cholerae): 1.02 | growth AUC normalised to DMSO control [2]: 1.01 | growth AUC normalised to DMSO control (P. vulgatus RND KO): 0.972 | growth AUC normalised to DMSO control (P. vulgatus WT): 0.962 | growth AUC normalised to DMSO control [3]: 0.994 | growth AUC normalised to DMSO control [4]: 1

Nc1nc(N)nc(-c2cc(Cl)ccc2Cl)n1 [Irsogladine maleate]
growth AUC normalised to DMSO control [1]: 0.998 | growth AUC normalised to DMSO control (Shigella flexneri): 1 | growth AUC normalised to DMSO control (Vibrio cholerae): 0.999 | growth AUC normalised to DMSO control [2]: 0.995 | growth AUC normalised to DMSO control (P. vulgatus RND KO): 0.959 | growth AUC normalised to DMSO control (P. vulgatus WT): 0.977 | growth AUC normalised to DMSO control [3]: 0.999 | growth AUC normalised to DMSO control [4]: 1

Nc1c2c(nc3ccccc13)CCCC2 [Tacrine hydrochloride]
growth AUC normalised to DMSO control [1]: 0.995 | growth AUC normalised to DMSO control (Shigella flexneri): 1.03 | growth AUC normalised to DMSO control (Vibrio cholerae): 1.02 | growth AUC normalised to DMSO control [2]: 0.98 | growth AUC normalised to DMSO control (P. vulgatus RND KO): 0.999 | growth AUC normalised to DMSO control (P. vulgatus WT): 1.06 | growth AUC normalised to DMSO control [3]: 0.986 | growth AUC normalised to DMSO control [4]: 0.992

CCN(CC)C(C)CN1c2ccccc2Sc2ccccc21 (stereo not given) [Ethopropazine hydrochloride]
growth AUC normalised to DMSO control [1]: 0.972 | growth AUC normalised to DMSO control (Shigella flexneri): 0.999 | growth AUC normalised to DMSO control (Vibrio cholerae): 0.918 | growth AUC normalised to DMSO control [2]: 0.995 | growth AUC normalised to DMSO control (P. vulgatus RND KO): 0.272 | growth AUC normalised to DMSO control (P. vulgatus WT): 0.246 | growth AUC normalised to DMSO control [3]: 0.993 | growth AUC normalised to DMSO control [4]: 0.951

CCOC(=O)n1ccn(C)c1=S [Carbimazole]
growth AUC normalised to DMSO control [1]: 0.98 | growth AUC normalised to DMSO control (Shigella flexneri): 1 | growth AUC normalised to DMSO control (Vibrio cholerae): 0.981 | growth AUC normalised to DMSO control [2]: 0.998 | growth AUC normalised to DMSO control (P. vulgatus RND KO): 0.993 | growth AUC normalised to DMSO control (P. vulgatus WT): 1.01 | growth AUC normalised to DMSO control [3]: 0.996 | growth AUC normalised to DMSO control [4]: 1.01

Nc1nc2n[nH]nc2c(=O)[nH]1 [Azaguanine-8]
growth AUC normalised to DMSO control [1]: 1.01 | growth AUC normalised to DMSO control (Shigella flexneri): 1.05 | growth AUC normalised to DMSO control (Vibrio cholerae): 1.01 | growth AUC normalised to DMSO control [2]: 0.996 | growth AUC normalised to DMSO control (P. vulgatus RND KO): 1.01 | growth AUC normalised to DMSO control (P. vulgatus WT): 0.999 | growth AUC normalised to DMSO control [3]: 0.987 | growth AUC normalised to DMSO control [4]: 1.01

COc1ccc(-c2cc(=O)c3c(O)cc(O[C@@H]4O[C@H](CO[C@@H]5O[C@@H](C)[C@H](O)[C@@H](O)[C@H]5O)[C@@H](O)[C@H](O)[C@H]4O)cc3o2)cc1O [Diosmin]
growth AUC normalised to DMSO control [1]: 0.988 | growth AUC normalised to DMSO control (Shigella flexneri): 0.96 | growth AUC normalised to DMSO control (Vibrio cholerae): 0.971 | growth AUC normalised to DMSO control [2]: 0.975 | growth AUC normalised to DMSO control (P. vulgatus RND KO): 0.997 | growth AUC normalised to DMSO control (P. vulgatus WT): 0.991 | growth AUC normalised to DMSO control [3]: 1 | growth AUC normalised to DMSO control [4]: 0.996

CC(=O)OCC(=O)NCCCOc1cccc(CN2CCCCC2)c1 [Roxatidine acetate hydrochloride]
growth AUC normalised to DMSO control [1]: 0.99 | growth AUC normalised to DMSO control (Shigella flexneri): 0.981 | growth AUC normalised to DMSO control (Vibrio cholerae): 1 | growth AUC normalised to DMSO control [2]: 0.939 | growth AUC normalised to DMSO control (P. vulgatus RND KO): 0.996 | growth AUC normalised to DMSO control (P. vulgatus WT): 0.985 | growth AUC normalised to DMSO control [3]: 0.994 | growth AUC normalised to DMSO control [4]: 0.986

CCOC(=O)NNc1nncc2ccccc12 [Todralazine hydrochloride]
growth AUC normalised to DMSO control [1]: 1.01 | growth AUC normalised to DMSO control (Shigella flexneri): 1.01 | growth AUC normalised to DMSO control (Vibrio cholerae): 0.99 | growth AUC normalised to DMSO control [2]: 1.01 | growth AUC normalised to DMSO control (P. vulgatus RND KO): 1.01 | growth AUC normalised to DMSO control (P. vulgatus WT): 0.999 | growth AUC normalised to DMSO control [3]: 1.01 | growth AUC normalised to DMSO control [4]: 1.02

CC(C)(Sc1cc(C(C)(C)C)c(O)c(C(C)(C)C)c1)Sc1cc(C(C)(C)C)c(O)c(C(C)(C)C)c1 [Probucol]
growth AUC normalised to DMSO control [1]: 0.996 | growth AUC normalised to DMSO control (Shigella flexneri): 1.02 | growth AUC normalised to DMSO control (Vibrio cholerae): 0.998 | growth AUC normalised to DMSO control [2]: 0.985 | growth AUC normalised to DMSO control (P. vulgatus RND KO): 1 | growth AUC normalised to DMSO control (P. vulgatus WT): 0.997 | growth AUC normalised to DMSO control [3]: 1.01 | growth AUC normalised to DMSO control [4]: 1

CC(=O)O[C@]1(C(C)=O)CC[C@H]2[C@@H]3C=C(C)C4=CC(=O)CC[C@@H]4[C@H]3CC[C@@]21C [Nomegestrol acetate]
growth AUC normalised to DMSO control [1]: 0.991 | growth AUC normalised to DMSO control (Shigella flexneri): 1.03 | growth AUC normalised to DMSO control (Vibrio cholerae): 1.06 | growth AUC normalised to DMSO control [2]: 1.01 | growth AUC normalised to DMSO control (P. vulgatus RND KO): 0.963 | growth AUC normalised to DMSO control (P. vulgatus WT): 1 | growth AUC normalised to DMSO control [3]: 1.03 | growth AUC normalised to DMSO control [4]: 0.94

CO[C@@]1(NC(=O)C2SC(=C(C(N)=O)C(=O)O)S2)C(=O)N2C(C(=O)O)=C(CSc3nnnn3C)CS[C@@H]21 (stereo not given in full) [Cefotetan]
growth AUC normalised to DMSO control [1]: 0.00234 (active) | growth AUC normalised to DMSO control (Shigella flexneri): 0.0192 (active) | growth AUC normalised to DMSO control (Vibrio cholerae): 0.186 (active) | growth AUC normalised to DMSO control [2]: 0.0842 (active) | growth AUC normalised to DMSO control (P. vulgatus RND KO): 0.0118 (active) | growth AUC normalised to DMSO control (P. vulgatus WT): 0.0068 (active) | growth AUC normalised to DMSO control [3]: 0.00563 (active) | growth AUC normalised to DMSO control [4]: 0.00413 (active)
